Measurements published in article PMC4336329 (PLoS ONE, 2015).
About 14,000 (4.5%) of roughly 310,000 compounds showed an effect of 50% or more. Effects have a minus sign here. This is one part of a sample in which strong results are shown more often than they occur.

The compounds below were run against human ether-à-go-go-related gene (hERG) potassium channel (human, UniProt Q12809) (assay: primary screen, population patch clamp on CHO cells stably expressing hERG; higher = less effect of the substance).
Protocol: Briefly, Chinese hamster ovary (CHO) cells stably expressing the hERG channel were dislodged from tissue culture flasks and dispensed into PPC plates. […] During the recording, background leak currents were estimated by a 100 ms step to -80 mV from an initial holding potential of -70 mV and subtracted from the subsequent current measurement. The campaign was conducted in two phases using slight differences in recording protocol. In the first phase, the initial voltage pulse used a 100 ms step to -30 mV from a holding potential of -70 mV, a 2 s conditioning step to +25 mV, and a 2 s test step to -30 mV. During the second phase of the screen, the potential during the conditioning step was raised to +45 mV. In both phases of the campaign, a secondary voltage pulse was applied using the same parameters as the second phase initial pulse. The initial and secondary pulses were applied in the absence of compound, and upon application of 1 μM and 10 μM test concentrations. […]
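Further: peak tail current of the secondary pulse compared with the same well before compound.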

human ether-à-go-go-related gene (hERG) potassium channel, sequence (Q12809 whole entry, looked up): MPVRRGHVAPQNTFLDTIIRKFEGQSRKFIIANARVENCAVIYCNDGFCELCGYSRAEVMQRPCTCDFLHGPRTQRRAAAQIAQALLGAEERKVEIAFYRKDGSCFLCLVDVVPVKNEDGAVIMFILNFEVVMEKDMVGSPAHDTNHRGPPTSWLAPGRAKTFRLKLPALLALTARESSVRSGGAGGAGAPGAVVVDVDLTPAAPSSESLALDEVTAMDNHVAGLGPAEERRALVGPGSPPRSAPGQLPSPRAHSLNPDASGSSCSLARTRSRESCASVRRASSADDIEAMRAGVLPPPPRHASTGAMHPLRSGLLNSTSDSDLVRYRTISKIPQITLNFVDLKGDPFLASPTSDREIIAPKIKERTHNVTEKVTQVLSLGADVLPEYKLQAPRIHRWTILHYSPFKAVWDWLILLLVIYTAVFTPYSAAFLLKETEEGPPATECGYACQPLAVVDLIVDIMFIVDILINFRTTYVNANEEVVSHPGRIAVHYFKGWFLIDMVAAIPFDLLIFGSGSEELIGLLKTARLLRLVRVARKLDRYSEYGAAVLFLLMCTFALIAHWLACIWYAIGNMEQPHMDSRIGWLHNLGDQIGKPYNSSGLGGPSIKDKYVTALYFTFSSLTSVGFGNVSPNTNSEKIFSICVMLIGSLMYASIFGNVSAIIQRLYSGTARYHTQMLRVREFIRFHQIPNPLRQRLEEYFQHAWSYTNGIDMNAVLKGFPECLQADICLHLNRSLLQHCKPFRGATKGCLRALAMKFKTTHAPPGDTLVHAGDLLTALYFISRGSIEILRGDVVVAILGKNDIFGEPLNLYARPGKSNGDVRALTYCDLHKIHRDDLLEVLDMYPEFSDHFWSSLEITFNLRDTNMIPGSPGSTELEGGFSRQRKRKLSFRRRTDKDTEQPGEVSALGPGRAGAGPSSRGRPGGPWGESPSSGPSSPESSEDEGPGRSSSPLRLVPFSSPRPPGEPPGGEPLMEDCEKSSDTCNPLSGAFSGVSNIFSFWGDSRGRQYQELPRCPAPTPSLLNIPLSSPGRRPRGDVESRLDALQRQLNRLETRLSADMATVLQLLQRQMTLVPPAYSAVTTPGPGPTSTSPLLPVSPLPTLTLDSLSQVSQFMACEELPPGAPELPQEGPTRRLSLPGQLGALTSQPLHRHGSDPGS

SMILES | hERG current change (%, negative = inhibition) at 10uM [%]
COC(=O)C1=C(C)N(CCCC(=O)O)C(=O)NC1c1cccc2ccccc12 (stereo not drawn) | 5.92
Cc1cc(C)cc(NC(=O)CSc2ccc(-c3cccs3)nn2)c1 | -52.2
CC(C(=O)NC1CCCC1)N(C(=O)CS(=O)CC(=O)Nc1ccc(F)cc1)c1ccc2c(c1)OCCO2 (stereo not drawn) | -3.58
COc1cc(C(=O)Nc2ccc3c(c2)OCCO3)ccc1OC(F)F | -5.02
Cc1ccc(C#CC[N+](C)(C)CC#Cc2ccccc2)cc1.[Br-] | -75.9
CCOc1cc2c(cc1OCC)-n1cccc1C(c1cc(C)c(OC)cc1C)NC2.Cl (stereo not drawn) | -62.1
N#Cc1ccc(C23CC4(C2)[C@H](CN(P(=O)(c2ccccc2)c2ccccc2)[C@@H]4c2ccccc2)C3c2ccc(Cl)nc2)cc1 (stereo partly drawn) | -8
CSCCC(NC(=O)COc1ccccc1)C(=O)OCC(=O)c1cc2ccccc2o1 (stereo not drawn) | 8.62
CCOc1ccc(NC(=O)COc2nsnc2N2CCCCC2)cc1 | 21.6
CCOc1ccc(C(=O)Nc2cccc(-c3ccc4nncn4n3)c2)cc1 | 12.5
O=C(COc1ccc(F)cc1)Nc1cc(S(=O)(=O)N2CCCCC2)ccc1N1CCCCC1 | 9.98
CC(=O)c1c(C)[nH]c(C(=O)COc2cc(C)ccc2C(C)C)c1C | 14.1
CN1CCN(CC(O)(c2ccc(Cl)cc2)c2ccc(Cl)cc2)CC1 | -73.3
O=C(COc1ccc(Br)cc1)Nc1ccccc1C(=O)NC1CC1 | -6.57
CCNC(=O)CN(CCc1ccccc1)S(C)(=O)=O | 17.8
c1cncc(-c2nc(NCc3ccco3)c3ccccc3n2)c1 | -5.1
COc1ccc(C(=O)N(Cc2nc(-c3ccc(C)cc3)no2)C(C)C)cc1OC | -31.4
CN1CCN(C2=Nc3cc(F)ccc3Cc3ccccc32)CC1 | -35.7
CC(=O)Nc1ccc(NC(=O)C(C)OC(=O)c2c(C)nn(-c3ccccc3)c2Cl)cc1 (stereo not drawn) | -14.8
COC(=O)CN(c1ccc(C)cc1)S(=O)(=O)c1ccc(F)cc1 | -19.9
CN(C)Cc1nc2c([nH]1)c(=O)n(C)c(=O)n2C | -0.353
O=C(c1cccc(Br)c1)N1CCN(C(=O)c2cccc(Br)c2)CC1 | -28.5
CCc1nc2ccccc2n1CCc1ccccc1.Cl | -16.6
CCn1c(SCC(=O)N2CCN(c3ccccc3)CC2)nnc1-c1c[nH]c2ccccc12 | -53.6

SMILES | hERG current change (%, negative = inhibition) at 10uM [%]
Cc1cccnc1NC(=O)c1cccc(S(=O)(=O)N2CCN(c3ccc(F)cc3)CC2)c1 | -35.1
CN1N=C(C(=O)N2CCc3c([nH]c4ccccc34)C2c2c(F)cccc2Cl)CCC1=O (stereo not drawn) | -97.3
OC(COc1ccc(OCC(O)CN2CCCCC2)cc1)CN1CCCCC1 (stereo not drawn) | 15.9
O=C(C1=C[C@H](c2ccc(C(F)(F)F)cc2)C[C@H](OCCCCO)O1)N1CCN(Cc2ccccc2)CC1 | -49.6
O=C(O)CCn1c(-c2ccccc2)cc2c1CCCC2=O | 14.1
CN(C)S(=O)(=O)c1ccc2c(c1)C(=O)c1cc(S(=O)(=O)N(C)C)ccc1CC2 | 7.08
COc1ccc(-c2nnc(SCc3nnc(-c4cccs4)o3)n2CC2CCCO2)cc1 (stereo not drawn) | -32
COCCNC(=O)CSc1nc2ccccc2c(=O)n1CCC(=O)N1CCN(c2ccccc2)CC1 | -35
Cc1sc2ncnc(N(C)Cc3cccs3)c2c1C | -53
Cc1onc(-c2c(F)cccc2Cl)c1C(=O)c1ccccc1O | -0.367
COc1ccccc1C(=O)Nn1c(-c2cccs2)nc2ccccc2c1=O | -2.66
COC(=O)Nc1ncc(CN2C(=O)c3ccccc3C2=O)s1 | -23
Cc1cc2oc(=O)cc(CN3CCN(Cc4ccccc4)CC3)c2cc1Cl | -22.8
O=C(c1ccccc1)c1ccc(OCC(O)CN2CCN(Cc3ccccc3)CC2)cc1 (stereo not drawn) | -73.4
CCOCCCNC(=S)N1CCN(C(=O)C(=O)Nc2ccc(C(=O)OC)cc2)CC1 | -40.6
COc1ccc(CN(C(=O)c2cnccn2)C(C(=O)NC(C)(C)C)c2cc(OC)c(OC)c(OC)c2)cc1 (stereo not drawn) | 1.58
O=C(O)c1ccc(N/N=C/c2ccc(-c3cccc(Cl)c3)o2)cc1 | 8.51
CC(=O)n1cc([C@H]2C=C(C(=O)NCc3ccccc3)O[C@@H](OCCCCO)C2)c2ccccc21 | -62
CCOc1ccc(CC(=O)Nc2cccc(-c3ccc4nnc(C)n4n3)c2)cc1 | -51.1
CCOc1cc(NC(=O)CC(C)C)c(OCC)cc1NC(=O)CCn1nnc2ccccc21 | 10.1
CCN1CCN(c2c(Cl)cccc2NC(=O)c2ccc3c(c2)OCCO3)CC1 | -38.4
CC(C)c1nc2cc(C(=O)N(C)Cc3ccc(F)cc3)ccc2o1 | 1.04
Cc1ccc(S(=O)(=O)N2CCC(C(=O)OC(C)C(=O)NC3CCCCC3C)CC2)cc1C (stereo not drawn) | -25.4
c1ccc(-c2ncc(CN3CCN(c4ccccn4)CC3)[nH]2)cc1 | -14.1

SMILES | hERG current change (%, negative = inhibition) at 10uM [%]
O=C(c1cccc(C(=O)N2CCN(c3ccccc3F)CC2)n1)N1CCN(c2ccccc2F)CC1 | -28.3
Nn1c(SCC(=O)N2CCCc3ccccc32)nnc1-c1ccccc1 | 2.21
COc1ccc(C(=O)N2CCC(C(=O)Nc3ccc(OC)c(OC)c3)CC2)cc1 | 1.37
Cc1cc(C)c([C@@H]2C[C@H]3CN(C4CCCC4)C(=O)[C@]34CCCN24)c(-n2cccn2)c1 | -80.7
COc1ccccc1-n1c(C)nnc1SCC(=O)NCc1ccccc1 | 11.5
COc1cccc(CN2CC(C(=O)N3CCN(c4ccc(Cl)cc4)CC3)CCC2=O)c1 (stereo not drawn) | -70.9
CC(C)CN1CCN(Cc2ccc(F)cc2Cl)CC1CCO (stereo not drawn) | -34.4
COc1ccc(CCNC(=O)Cc2ccc([N+](=O)[O-])cc2)cc1OC | -11.6
N#CC(C#N)=NNc1ccc([N+](=O)[O-])cc1 | -2.55
N#Cc1ccccc1Cn1c(-c2cscn2)nc2ccccc21 | -7.78
COc1ccc(C)cc1NC(=O)CN1CCN(c2ccccc2F)CC1 | -10.3
CC1CCCN(C(=O)C2CCN(c3nc(-c4ccccc4)nc4c3CCC4)CC2)C1 (stereo not drawn) | -55.1
CSc1ncc(F)c(N(CCO)CCO)n1 | 10.5
CCOC(=O)c1c(NC(C)=O)sc2c1CCN(Cc1ccccc1)C2.Cl | -20.5
Cc1ccccc1-c1cc2nc(C)c(Cl)c(=O)n2[nH]1 | -8.26
COc1ccc(Nc2ncnc3ccc(C)cc23)cc1 | -3.17
Cc1ccc(S(=O)(=O)NCCNC(=O)c2ccc(C)nc2)cc1 | -72
O=C(COc1ccccc1)OC(C(=O)c1ccccc1)c1ccccc1 (stereo not drawn) | 16.5
CCN1CCN(C(c2cccs2)C(C)NC(=O)c2cccc(OC)c2)CC1 (stereo not drawn) | -4.05
CC(=O)[O-].[K+].c1ccc2c(c1)OCCOCCOc1ccccc1OCCOCCO2 | -74.7
CCCCOc1nc2ccccc2c(=O)n1-c1ccccc1 | -11.6
COc1ccc(NC(=O)C(=O)NCC(c2ccco2)N2CCc3ccccc3C2)cc1OC (stereo not drawn) | -69.4
CCCCNCc1ccc(OCc2ccc(Cl)nc2)c(OC)c1.Cl | -32.7
Cc1ccc(C(=O)NC(=S)Nc2ccc(N3CCOCC3)cc2)cc1C | -7.53

SMILES | hERG current change (%, negative = inhibition) at 10uM [%]
Cc1ccc(C)c(S(=O)(=O)NCC(c2ccco2)N2CCc3ccccc3C2)c1 (stereo not drawn) | -9.3
O=C(CN1CCCCC1)Nc1ccccc1 | -1.04
CCCOc1ccc(C2C(=O)N(C3CCCCCC3)CC(=O)N2Cc2ccco2)cc1OC (stereo not drawn) | -36.7
N/C(=N\[N+](=O)[O-])N1CCN(C(=O)OC2CCCC2)CC1 | 19.4
COc1ccc(CC2(CCc3ccncc3)C(=O)NC(=O)NC2=O)cc1 | 22.5
Cc1ccccc1Nc1c([N+](=O)[O-])ccc2c1=NC1(CCCCC1)N=2 | -16.6
COc1ccc(Br)c(C(=O)Nc2ccc(F)cc2)c1 | -0.956
Cc1cc2c(cc1S(=O)(=O)CCC(=O)Nc1cccc(C(F)(F)F)c1)OCC(=O)N2 | -54
O=C(Nc1ccncc1)c1cccn(Cc2ccccc2)c1=O | -55.8
Cc1c(CN2CCC(CO)(CCOc3ccccc3)CC2)[nH]c2ccc(Cl)cc12 | -71
O=C1c2ccccc2S(=O)(=O)N1CC(O)Cn1c2ccccc2c2ccccc21 (stereo not drawn) | 3.03
COc1ccc(C(=O)C2CCCN(Cc3nc4ccccc4nc3C)C2)cc1OC (stereo not drawn) | -84.9
CCc1cccc(OCC(O)Cn2c(N3CCCCC3)nc3c2c(=O)[nH]c(=O)n3C)c1 (stereo not drawn) | 13.7
CC(=O)N1CCCN(Cc2cn(-c3ccc(C)cc3)nc2-c2cccc(C)c2)CC1 | -43
COc1ccc(-c2cc(NCCc3ccncc3)n3ncnc3n2)cc1 | -55.8
Cc1ccc(C)n1NC(=O)c1ccco1 | 14.8
O=c1ccc(-c2nc3cc(Cl)ccc3n2Cc2ccccc2)c[nH]1 | -73.9
O=C(CSc1ccc2nnc(-c3cccnc3)n2n1)NCC1CCCO1 (stereo not drawn) | -9.66
COc1cc(C(=O)NCc2ncccc2C)ccc1OC1CCN(C(C)=O)CC1 | 6.34
CCc1ccc(OCC(=O)O/N=C(\N)c2ccncc2)c(Br)c1 | 10.2
COc1ccccc1NS(=O)(=O)c1cccc(C(=O)NCC(c2ccccc2OC)N2CCCC2)c1 (stereo not drawn) | -12.9
